Assay results published in PubChem BioAssay AID1030 (National Center for Advancing Translational Sciences (NCATS), 2008).
About 16,000 (7.3%) of roughly 220,000 compounds were called active. Where a call stands in place of a potency, no number is given. Another 25% or so got no clear call; they are omitted. The call rests on the fitted dose curve; in most records, active means well fitted inhibition curve with a large enough effect (not every such curve was filed as active); inconclusive means small, poorly fitted or top-dose-only effect, or another doubt; inactive means no such curve, though single readings can be large or run the other way. Only a selection was taken, and actives are over-represented in it overall.

What follows are compounds tested against Aldehyde dehydrogenase 1A1 (Homo sapiens) (UniProt P00352) (assay: qHTS Assay for Inhibitors of Aldehyde Dehydrogenase 1 (ALDH1A1)). Details: Purified ALDH1A1, NADH fluorescence, propionaldehyde substrate; series mostly up to 75.3 µM.
Chain of Aldehyde dehydrogenase 1A1 (Homo sapiens) (P00352 whole entry, looked up): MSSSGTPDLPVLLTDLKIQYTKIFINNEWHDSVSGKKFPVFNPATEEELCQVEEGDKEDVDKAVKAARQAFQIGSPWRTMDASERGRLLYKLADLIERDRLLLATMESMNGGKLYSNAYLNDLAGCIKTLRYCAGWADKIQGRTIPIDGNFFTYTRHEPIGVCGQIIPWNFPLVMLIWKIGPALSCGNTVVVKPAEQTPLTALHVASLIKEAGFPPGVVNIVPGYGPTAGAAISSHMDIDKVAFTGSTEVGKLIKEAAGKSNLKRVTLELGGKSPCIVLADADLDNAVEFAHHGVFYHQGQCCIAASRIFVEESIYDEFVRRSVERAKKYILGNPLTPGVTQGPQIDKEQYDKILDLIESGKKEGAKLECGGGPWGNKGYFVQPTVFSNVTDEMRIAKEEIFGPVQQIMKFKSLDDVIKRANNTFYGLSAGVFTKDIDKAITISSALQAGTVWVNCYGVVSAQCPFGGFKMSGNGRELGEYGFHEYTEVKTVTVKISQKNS
Potency means the concentration at half of the fitted maximal effect.

Structure (SMILES)	Potency	activity, negative = inhibition
CCCOC(=O)c1ccc(N2C(=O)c3ccccc3C2=O)cc1	inactive	–
COc1cccc(NC(=O)C(Sc2nnnn2C)c2ccccc2)c1 (stereo not drawn)	inactive	–
O=C(Oc1ccccc1)Oc1ccc2c(c1)oc(=O)c1ccccc12	17.8 µM (active)	–
Cc1ccccc1OC(=O)Cn1c(C(F)(F)F)nc2ccccc21	inactive	–
O=C1Nc2cc(Cl)c(Cl)cc2N(O)N1c1ccccc1Cl	inactive	–
Cc1nn(CC(=O)Nc2ccc3c(c2)OCO3)c(C)c1[N+](=O)[O-]	inactive	–
COc1ccc(-c2nn(-c3ccccc3)cc2CN2CCCO2)c(F)c1	inactive	–
CCOC(=O)c1ccc(N2C(=O)CC(N3CCN(C(=O)c4ccccc4)CC3)C2=O)cc1 (stereo not drawn)	3.55 µM (active)	–
Cc1ccc(NC(=O)C(=O)NCc2ccco2)c(C)c1	inactive	–
O=C(NCCCN1CCOCC1)c1ccccc1NS(=O)(=O)c1ccc(Br)cc1	inactive	–
Cc1ccc(NC(=O)CC2C(=O)N(Cc3ccccc3)C(=S)N2NC(=O)c2cccc(F)c2)c(C)c1 (stereo not drawn)	inactive	–
COC(=O)C1(C(C)=O)CC2=CC[C@H]3C(=O)N(c4ccccc4)C(=O)[C@H]3[C@@H]2Cc2ccccc2[C@@H]1C[N+](=O)[O-] (stereo partly drawn)	inactive	–
CCc1ccccc1NC(=O)CN(c1ccc(OC)cc1OC)S(=O)(=O)c1ccccc1[N+](=O)[O-]	inactive	–
C[C@H]1Cc2c(-c3ccccc3)nc3c(c2CO1)CN(C(=O)C1CC1)CC3	–	8.3% [at 13.5 µM] (inactive)
CCOC(=O)c1ccc(NC(=O)Cn2nnc(-c3ccc(C)cc3)n2)cc1	inactive	–
CCCCCCCC1=Cc2ccc(F)cc2C(C(C(=O)OC)C(=O)OC)N1C(=O)OC (stereo not drawn)	inactive	–
O=C(Cc1ccc(-c2ccccc2)cc1)NC(c1ccccc1)c1ccccc1	10 µM (active)	–
Cc1cccc(C)c1NC(=O)CSc1ccc([N+](=O)[O-])cn1	inactive	–
CC(C)(C)c1cc(NC(=O)NN2CCOCC2)nn1-c1c(Cl)cc(Cl)cc1Cl	inactive	–
COc1cc2c(cc1OC)CC1(CCCCC1)N=C2	inactive	–
O=C1/C(=C\Nc2ccccc2)CCN1c1ncccn1	20 µM (active)	–
COC(=O)c1c(C(=O)OC)c2n(c1C)CCS2	inactive	–
Cc1cc(=O)[nH]c(=S)[nH]1	inactive	–
COc1ccc(C(=O)Nc2ccc3c(c2)OCO3)cc1OC	inactive	–
COC(=O)c1ccccc1NC(=S)NC(=O)c1ccccc1F	inactive	–
C/C(=C\C(=O)c1ccccc1)Nc1cccc(O)c1	inactive	–

Structure (SMILES)	Potency	activity, negative = inhibition
O=C(O)Cc1csc(-c2cccc(Oc3ccccc3)c2)n1	inactive	–
CCN1CC(CN(C)Cc2nc(-c3ccc(Cl)cc3)no2)CC1=O (stereo not drawn)	inactive	–
NC(=O)Cc1ccc2sc(-c3ccccc3)nc2c1	inactive	–
CN1CCN(c2nc3c(c(=O)[nH]c(=O)n3C)n2Cc2cccc3ccccc23)CC1	25.1 µM (active)	–
COc1ccc(C2=NN(c3ccccc3)C(c3cccs3)C2)cc1 (stereo not drawn)	inactive	–
CCN(C(=O)CSc1ncn[nH]1)c1cccc2ccccc12	25.1 µM (active)	–
CC(=O)NC1C(OCc2ccccc2)OC(COC(C)=O)C(OC(C)=O)C1OC(C)=O (stereo not drawn)	inactive	–
CCN(C(=O)COC(=O)c1c(NC(C)=O)sc(C)c1C)C1CCS(=O)(=O)C1 (stereo not drawn)	inactive	–
Cc1cccc(NS(=O)(=O)c2ccc(C)c(C(N)=O)c2)c1	inactive	–
N#Cc1ccc(OCc2nnc(-c3ccc([N+](=O)[O-])cc3)o2)cc1	inactive	–
COC(=O)c1ccccc1NC(=O)c1ccccc1NS(C)(=O)=O	inactive	–
C=CCN(CC=C)S(=O)(=O)c1ccc(C(=O)Nc2nc3c(s2)CCc2ccccc2-3)cc1	inactive	–
CNC(=O)NC(=O)C(C)N1CCN(C/C=C/c2ccccc2)CC1 (stereo not drawn)	inactive	–
COc1cccc(C2/C(=C(/O)c3ccncc3)C(=O)C(=O)N2CCCN(C)C)c1 (stereo not drawn)	inactive	–
COc1ccc(SCc2noc(C(=O)NCC3CCCO3)c2C(=O)O)cc1 (stereo not drawn)	inactive	–
CCCCn1nc(C(=O)OCC(=O)Nc2sccc2C(N)=O)c2ccccc2c1=O	inactive	–
CCOc1ccc(-c2n[nH]c(C)c2-c2ccccn2)c(O)c1	inactive	–
COC(=O)c1cccc(-n2[nH]nnc2=S)c1	2.82 µM (active)	–
CC(=O)NCCn1c(SCC(=O)Nc2ccc(C)cc2)nc2ccccc2c1=O	inactive	–
CCOc1ccc(N2C(=O)CC(N(CCc3ccc(OC)c(OC)c3)C(=S)Nc3ccccc3)C2=O)cc1 (stereo not drawn)	inactive	–
CCOc1cc(NC(=O)CCl)c(OCC)cc1NC(C)=O	25.1 µM (active)	–
O=[N+]([O-])c1ccc(NCCCN2CCOCC2)c(Cl)c1	inactive	–
CC1CCC(C(C)C)C(=O)/C1=C\c1ccc(NC(=O)CCC(=O)O)cc1 (stereo not drawn)	inactive	–
O=S(=O)(Cc1noc(-c2ccc(OC(F)(F)F)cc2)n1)c1ccc(F)cc1	inactive	–
CS(=O)(=O)n1nc(-c2ccco2)nc1N	inactive	–
COCC(=O)Nc1nnc(COc2ccccc2)s1	inactive	–

Structure (SMILES)	Potency	activity, negative = inhibition
O=C(N/N=C/c1ccccn1)c1cccnc1	inactive	–
O=S(=O)(Nc1cc(S(=O)(=O)N2CCOCC2)ccc1N1CCCC1)c1cccs1	0.398 µM (active)	–
CCO[C@@H]1OC(C(=O)NCc2nc3ccccc3[nH]2)=C[C@H](C2CCCCC2)[C@H]1CCCO	inactive	–
Cc1ccc(C2CCN(C(=S)Nc3cccc(Cl)c3)C2)cc1 (stereo not drawn)	inactive	–
CCOC(=O)CN1C(=O)N[C@@H](c2ccc(Br)cc2)C(C(C)=O)=C1C	inactive	–
C=C1c2cc(CC)ccc2NC(=O)N1c1ccc(C)cc1	inactive	–
Fc1ccccc1N=C1Nc2cccc3cccc1c23	inactive	–
Cc1ccc(Cl)cc1-c1ccc(/C=N/n2cnnc2)o1	inactive	–
CCCCNCc1ccc(SC)cc1	inactive	–
CN(C)S(=O)(=O)c1cccc(NC(=O)COC(=O)c2cc(=O)[nH]c(=O)[nH]2)c1	inactive	–
CCC(=O)Nc1cccc(NC(=O)c2cccnc2)c1	inactive	–
CC(C)CCC(C)NC(=O)c1ccc2nccnc2c1 (stereo not drawn)	20 µM (active)	–
CCOc1ccc(Br)cc1S(=O)(=O)Nc1cccc(S(=O)(=O)N(CC)CC)c1	11.2 µM (active)	–
Cc1ccc(-c2nc3c(cnn3-c3ccccc3)c(=O)o2)cc1	inactive	–
CCOC(=O)Cn1c(=O)oc2cc(S(=O)(=O)N(C)Cc3ccco3)ccc21	15 µM (active)	–
COc1cc(OC)c2c(-c3cccc(-c4cccc(N)c4)c3)cc(=O)oc2c1	inactive	–
CCOCCc1c(O)nc(SCC(=O)NCc2ccco2)[nH]c1=O	inactive	–
C=CCN(c1ccc(Cl)cc1)S(=O)(=O)c1cccc(C(=O)OCC(=O)N(C)C)c1	inactive	–
Cc1[nH]c(=O)c(C(=O)/C=C/c2ccccc2)c2c1CCCC2	inactive	–
C=CCC1CCC(=O)N2CCCC12 (stereo not drawn)	inactive	–
CCOC(=O)c1sc(NC(=O)CCN2CCOCC2)c(C(=O)OCC)c1C	17.8 µM (active)	–
Cc1ccc(-n2[nH]c(C)c(/C=N/N3C(=O)c4cccc5cccc(c45)C3=O)c2=O)cc1	inactive	–
COc1ccc(NC(=S)NCCNC(C)=O)cc1	inactive	–
Cc1cc(C(=O)COC(=O)CNC(=O)c2ccc(F)cc2)c(C)n1Cc1ccco1	inactive	–
CCO[C@@H]1OC(C(=O)N2CCOCC2)=C[C@H](C)[C@H]1CCCO	inactive	–
CC(=O)Nc1ccc(OCC(=O)NCc2ccc(C)cc2)cc1	inactive	–

Structure (SMILES)	Potency	activity, negative = inhibition
Cc1nnc(SCc2cccc(Cl)c2)n(N)c1=O	inactive	–
Cc1nnc(SCCCn2c(N3CCCCC3)nc3c2c(=O)[nH]c(=O)n3C)s1	14.1 µM (active)	–
Cc1ccc(NC(=O)Nc2nnc(-c3ccncc3)s2)cc1	inactive	–
Cc1cc(=O)oc2c1c(C)nn2-c1ccc(Cl)cc1	inactive	–
O=C(CN1CCN(C(=O)c2cccc(F)c2)CC1)Nc1ccccc1F	12.6 µM (active)	–
c1ccc(CSc2nnc(-c3ccco3)c(-c3ccco3)n2)cc1	2.82 µM (active)	–
O=C(COC(=O)c1ccncc1)c1ccccc1	inactive	–
C/C=C/c1ccc(OCC(O)CN2CCCCCCC2)c(OC)c1 (stereo not drawn)	inactive	–
CCOc1ccc(NC(=O)CSc2nc3c(c(=O)n2-c2ccccc2OC)SCC3)cc1	17.8 µM (active)	–
CCc1ccc(-n2c(=S)sc3c(=O)n(-c4ccccc4OC)c(=S)[nH]c32)cc1	12.6 µM (active)	–
N#CC1(C#N)C(C(=O)C23CC4CC(CC(C4)C2)C3)C12CCOCC2 (stereo not drawn)	inactive	–
CCOc1ccc(N=Cc2c(O)n(-c3cccc(C)n3)c(=O)c3ccccc23)cc1	inactive	–
COc1ccccc1CN(C)c1nnnn1-c1ccccc1	inactive	–
CCOC(=O)c1ccc(NC(=O)C2CC(=O)Nc3nc4ccccc4n32)cc1 (stereo not drawn)	inactive	–
O=C(NCCCn1ccnc1)C(=O)c1cn(CC(=O)N2CCCCCC2)c2ccccc12	14.1 µM (active)	–
CCOC(=O)C1(CCOc2ccccc2)CCN(C(=O)c2cncs2)CC1	inactive	–
Cn1c(=O)c2c(nc(N/N=C/c3cccs3)n2Cc2ccc(Br)cc2)n(C)c1=O	inactive	–
CCN(CC)Cc1nc2sc(C)c(C)c2c(=O)[nH]1	inactive	–
Cn1c(CCC(=O)Nc2ccccc2F)nnc1SCC(=O)Nc1ccccc1Cl	inactive	–
Cc1nn(Cc2ccc(Cl)cc2)c(Cl)c1/C=N/NC(=O)CNc1ccccc1F	inactive	–
CCCCN1C(=O)CCC(C(=O)O)C1c1ccc(OC)cc1 (stereo not drawn)	inactive	–
Cc1cccc(C)c1Nc1nnc(SCC(=O)Nc2sccc2C#N)s1	inactive	–
O=C(O)C1CCN(C(=O)OCc2ccccc2)CC1	inactive	–
Cc1cc(/C=C2\SC(=Nc3ccc(N4CCOCC4)cc3)N(C)C2=O)c(C)n1-c1cccnc1	inactive	–
COc1ccc(/C=C/C(=O)Nc2cccnc2)cc1OC	inactive	–
